High-throughput results from PubChem BioAssay.
The list is not random: actives were taken first. Their share in the collection is about 7.4%.
FLuc modulator = qHTS profiling assay for firefly luciferase inhibitor/activator using purifed enzyme and Km concentrations of substrates (counterscreen for miR-21 project); Luciferin 4-monooxygenase (Photinus pyralis), P08659; purified FLuc, Km substrates, luminescence inhibition; Potency, µM (titrated, usually from 57.5 µM), inactives show at the highest dose activity change, negative = inhibition, hits mostly inhibitors; 360,000 compounds, 6.9% hits; AID 588342, 2011;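 also: plate controls were vehicle for no effect and reference inhibitor for full effect; nearly all actives have a fitted effect of over 55% in size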
Target sequence (P08659 whole entry, looked up): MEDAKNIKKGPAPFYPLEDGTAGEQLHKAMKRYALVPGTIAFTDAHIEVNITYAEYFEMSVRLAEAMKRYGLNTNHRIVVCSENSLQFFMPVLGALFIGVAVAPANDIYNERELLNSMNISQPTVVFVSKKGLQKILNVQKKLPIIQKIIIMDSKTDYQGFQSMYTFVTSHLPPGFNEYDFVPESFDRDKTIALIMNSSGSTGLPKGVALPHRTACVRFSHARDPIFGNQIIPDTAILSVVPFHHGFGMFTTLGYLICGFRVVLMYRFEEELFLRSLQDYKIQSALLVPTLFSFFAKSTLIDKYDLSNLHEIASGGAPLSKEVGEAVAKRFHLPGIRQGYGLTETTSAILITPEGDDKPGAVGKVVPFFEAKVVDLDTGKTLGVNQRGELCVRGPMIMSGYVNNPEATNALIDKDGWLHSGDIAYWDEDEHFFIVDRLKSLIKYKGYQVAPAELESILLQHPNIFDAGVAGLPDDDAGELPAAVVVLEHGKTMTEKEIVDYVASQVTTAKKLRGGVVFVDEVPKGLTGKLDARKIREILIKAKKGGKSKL
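Purified P. pyralis luciferase, 10 nM final, with Km-level 10 uM D-luciferin and 10 uM ATP in 50 mM Tris acetate pH 7.5, 10 mM Mg acetate, 0.01% Tween-20, 0.05% BSA; 6-point qHTS titration about 60 µM downward; luminescence read.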
NPC1 prom act = qHTS Assay for NPC1 Promoter Activators; Huh7 NPC1 promoter luciferase reporter, 24 h; Potency, µM (top dose mostly 9.22 µM), for the others: top-dose activation, most hits filed as activators; 320,000 compounds, 2.4% hits; also: % of control where 0% means no effect; nearly all actives have a fitted effect of over 60% in size
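Stable NPC1-promoter luciferase Huh7 line; cpd (DMSO) 24 h, 37 °C, 5% CO2; Amplite luciferase reagent 10 min RT; luminescence readout. qHTS format.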
Rab9 prom act = qHTS Assay for Rab9 Promoter Activators; 320,000 compounds, 2.8% hits; AID 485297, 2010; Potency, µM (series often up to 9.22 µM), for the others: at the highest dose activation, negative = inhibition, most hits filed as activators; Huh7 Rab9 promoter-luciferase reporter, luminescence, 24 h; also: % of control where 0% means no effect; nearly all actives have a fitted effect of over 60% in size
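Steps: seed 1500 Huh7 Rab9-luc cells per well, rest 2 h at 37 °C; add compound in DMSO; incubate 24 h; add luciferase reagent, 10 min ambient; read luminescence.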
ELG1 genotox = qHTS screen for small molecules that induce genotoxicity in human embryonic kidney (HEK293T) cells expressing luciferase-tagged ELG1. HEK293T ELG1-luciferase reporter, luminescence, 16 h. Potency, µM (titrated, usually from 46 µM), inactives show at the highest dose activity change, positive = activation, actives largely listed as activators. 330,000 compounds, 1.3% hits. AID 504466, 2011; also: % of control where 0% means no effect; nearly all actives have a fitted effect of over 60% in size
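Quantitative HTS format in 1536-well plates. HEK293T ELG1-luciferase reporter cells receive test compound and are incubated 16 hr at 37 °C, 5% CO2; ONE-Glo added, 30 min room temperature, then luminescence read.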
SMN2 splice up = qHTS Assay for Enhancers of SMN2 Splice Variant Expression | AID 1458, 2008 | HEK293 SMN2-luciferase splicing reporter, luminescence, 30-36 h | 210,000 compounds, 2.8% hits | Potency, µM (titrated, usually from 46.1 µM), inactives show at the top dose activity change, positive = activation, actives largely listed as activators; also: % of control where 0% means no effect; nearly all actives have a fitted effect of over 55% in size
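HEK293 cells carry an SMN2 minigene-luciferase reporter in which exon 7 inclusion puts luciferase in frame. Cells were seeded at 2000 cells/well, attached for 10-12 hours, then exposed to compounds for 30-36 hours at 37C before ONE-Glo luminescence.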
Active calls of the source: *; ? = inconclusive; . = no result shown; [ ] = dose if it differs, or a comment. Calls follow the shape of the dose curve; as a rule, active = well fitted curve in the direction sought with a large enough effect; inconclusive = small, poorly fitted or top-dose-only effect, or another doubt; inactive = no such curve, though single readings can be large; an effect the other way counts as inactive or inconclusive. Potency is read from the fitted curve at half-maximal effect.

SMILES	FLuc modulator	NPC1 prom act	Rab9 prom act	ELG1 genotox	SMN2 splice up
Cc1cccc(/C=C(\C(=O)C(=O)O)c2ccc3ccccc3n2)c1	?	2.2µM*	2.2µM*	15µM*	22µM*
Cc1cc(C)nc(Nc2ccc(N3CCCC3)cc2)n1	19µM*	20%	26%	?	13%
Cc1nc2cccnc2n1C1CCN(C(=O)Nc2ccc(Cl)cc2)CC1	-4%	.	.	.	.
COc1cc2cc(C(=O)N/N=C/c3ccccc3Cl)[nH]c2cc1OC	17µM*	-4%	-3%	-5%	.
COc1cccc(-c2cn3nc4c(nc3n2)CCCC4)c1	0.76µM*	0.63µM*	0.71µM*	?	1.6µM*
COc1ccc(-n2cnc3sc(-c4ccccc4)cc3c2=O)cc1	?	0.56µM*	0.63µM*	?	6.3µM*
COc1ccccc1CCNC(=O)C(=O)c1cn(CC(=O)N2CCOCC2)c2ccccc12	24µM*	15%	18%	10%	.
Cc1ccc(C(=O)Nc2cccc(-c3ccc(N4CCOCC4)nn3)c2)cc1	1.3µM*	2.5µM*	3.5µM*	1%	.
Cc1cccc(-c2noc(-c3cc(C(C)C)[nH]n3)n2)c1	4.8µM*	.	.	.	.
Cc1csc(N2CCCC2=O)n1	1%	-3%	13%	1%	8%
CC(=O)Nc1cccc(Oc2ccc3c(c2)C(=O)N(CCC(=O)O)C3=O)c1	-6%[2.3 µM]	1%	1%	1%	5%
O=C(/C=C/c1ccco1)NC(=S)Nc1cccc(C(=O)O)c1	11µM*	4µM*	2.8µM*	?	.
Cc1cccc(/C=N/Nc2nncc3ccccc23)c1	0.85µM*	0.56µM*	0.32µM*	0.46µM*	2.5µM*
S=C1NC2(CCS1)Oc1ccccc1C1CC(c3ccccc3)=NN12 (centres undefined)	27µM*	1%	1%	6%	.
CCN1CCc2c(sc(NC(=O)c3cc4ccccc4cc3OC)c2C(N)=O)C1	9.5µM*	-5%	4%	10%	.
Cc1onc(-c2ccccc2)c1C(=O)OCC(=O)NC(C)c1ccc(Cl)cc1 (centres undefined)	-3%	0%	-11%	-6%	.
c1ccc(-c2nc(-c3ccc(-c4ccon4)s3)no2)cc1	1.2µM*	1.1µM*	1.4µM*	?	.
Cc1nn(C(C)(C)C)c(N)c1-c1ccccc1	-14%	0%	0%	2%	-43%
Fc1ccc(/C=N/Nc2ccccn2)cc1	11µM*	28%	3.5µM*	?	81%
C=Cc1cccc(C)c1	.	.	.	.	-3%
CN1CCN(C2=NC(=O)/C(=C/c3cn[nH]c3-c3ccccc3)S2)CC1	-17%	-3%	-7%	-9%	.
CCN1C/C(=C/c2ccc(OC)c(O)c2)C(=O)/C(=C/c2ccc(OC)c(O)c2)C1	4%	-45%	-44%	-21%	-105%
CCc1cccc(NC(=O)C2CC2c2ccccc2)c1 (centres undefined)	?	2%	13%	0%	.
Cc1ccc(-c2nc(C=Nc3ccccc3)c(O)o2)cc1	9.5µM*	18%	?	?	.
O=C(Oc1ccc2ccc(O)cc2c1)C1CCCCC1	17µM*	1%	-4%	-5%	1%
SMILES	FLuc modulator	NPC1 prom act	Rab9 prom act	ELG1 genotox	SMN2 splice up
CC(C)(C)c1ccc(C(=O)Nc2onc3c2CCCC3)cc1	0.34µM*	.	.	.	11µM*
Cc1ccc(NC(=O)c2ccc(C)cc2)cc1	0.85µM*	0.45µM*	0.25µM*	?	.
COc1ccc(C(=O)Nc2ccc3ncccc3c2)cc1	0.43µM*	0.28µM*	0.28µM*	0.65µM*	.
Cc1cc(C(=O)N/N=C/c2c(C)n(C)c3ccccc23)n[nH]1	?	-8%	-1%	0%	8%
O=C(NCCc1ccc(Cl)cc1)c1ccc(=O)[nH]c1	-2%	3%	5%	-1%	.
COc1cc(/C=N/Nc2ccccc2)ccc1O	15µM*	4%	-1%	?	.
Cc1cc(C)c(Cn2c(=O)n(CCCCC(=O)NCc3ccccc3Cl)c(=O)c3ccccc32)c(C)c1	-4%	.	.	.	1%
COc1ccc(N(CC(=O)N2CCN(c3ccc(F)cc3)CC2)S(=O)(=O)c2c(C)nn(C)c2C)cc1	-2%	.	.	.	-4%
CS(=O)(=O)c1ccc(-c2cn3cc(C(=O)O)ccc3n2)cc1	2.7µM*	1%	-2%	-7%	-21%
CC(=O)Nc1nc2ccc(-c3nc4ccccc4o3)cc2s1	3.4µM*	2.2µM*	4.5µM*	?	5µM*
Cc1[nH]c2ccccc2c1N=Nc1c(C)n(C)n(-c2ccccc2)c1=O	-14%	-1%	-1%	-10%	-5%
Cc1ccccc1NC(=O)C(=O)NC(C)CCc1ccccc1 (centres undefined)	-8%	0%	1%	4%	12%
Clc1ccc(-c2nnc(SCc3nc4ccccc4[nH]3)o2)c(Cl)c1	0%	-3%	1%	-2%	-26%
CCCCOc1ccc(C(=O)Nc2ccc(N3CCN(C)CC3)cc2)cc1	-12%	-3%	-4%	5%	12%
Cc1nc(SCC(=O)c2ccc(F)c(F)c2)[nH]c(=O)c1Oc1ccc(F)cc1	-4%	5%	-1%	-2%	.
COc1cccc2sc3cc(NCCCN4CCOCC4)ccc3c(=O)c12	.	.	.	6%	.
COc1cc(/C=C(\C#N)c2nc3ccccc3n2C)cc(OC)c1OC	19µM*	.	.	.	-11%
NC(=O)[C@@H]1CCCNC1	.	.	.	.	-5%[9.22 µM]
Cc1cc(C(=O)COC(=O)CNC(=O)c2ccccc2)c(C)n1CC1CCCO1 (centres undefined)	19µM*	-4%	-12%	8%	-6%
COc1ccc(Oc2ncc3nc(-c4cc(F)cc(F)c4)c(=O)n(C)c3n2)cc1	.	.	.	.	-17%
CCN(CC)C(=O)Cn1c(SCC(=O)Nc2ccc(C)c(C)c2)nc2ccccc21	1%	.	.	.	.
COc1ccc(CNC(=O)c2nc(Cn3nc(C)c(Br)c3C)no2)cc1OC	1%	.	.	.	-14%
CCOC(=O)C1CCCN(C(=O)CCNS(=O)(=O)c2cc(Br)cnc2N)C1 (centres undefined)	0%	0%	-6%	-7%	.
Cc1ccc2nc(-c3ccc(NC(=O)COc4ccccc4C(C)(C)C)cc3)sc2c1	9.5µM*	.	.	.	?
CC1(C)S[C@@H]2[C@H](NC(=O)[C@@H](N)c3ccccc3)C(=O)N2[C@H]1C(=O)O[C@H]1OC(=O)c2ccccc21	.	.	.	.	-13%[20.6 µM]
CC1CCCN(CC(=O)Nc2cc(S(=O)(=O)N3CCOCC3)ccc2N2CCCC2)C1 (centres undefined)	6%	-1%	-9%	-2%	.
